Values without a mark were called inactive. Active and inactive are the calls of the source. The rule behind the calls is not given here.
Test system: HIV-1 nucleocapsid protein NCp7 (binding to TG oligonucleotide)
Assay: HIV Nucleocapsid (AID 346);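 note: potency is for inhibitors that block NC binding and lower polarization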
Conditions: HIV-1 NC / fluorescein-TGTGTGTG probe, fluorescence polarization
Method in brief: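 NCp7 100 nM + fluorescein TG4xF 10 nM; Hepes pH 7.5/250mM NaCl/1uM ZnCl2/0.004% PEG 20000; 1 hr RT; FP, 45 s exposure; oligo-only wells as negative control.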
Potency is the fitted concentration of half-maximal effect.

Row | Structure (SMILES) | Potency
1 | Cc1cccc(CNc2nc(-c3cccc(NS(C)(=O)=O)c3)nc3ccccc23)c1 | > 20 µM
2 | CS(=O)(=O)Nc1cccc(-c2cncnc2-n2ccnc2)c1 | > 20 µM
3 | O=c1c(-c2cccs2)nc2cnc(N3CCOCC3)nc2n1CCc1ccccc1 | > 20 µM
4 | CNc1nc(-c2ccc3c(c2)OCO3)nc2ccccc12 | > 20 µM
5 | COC(=O)N1CCC[C@@]2(CCN(c3ccccc3)C2)C1 | > 20 µM
6 | Cn1c(=O)c(-c2ccc(F)cc2)nc2cnc(Nc3ccccc3)nc21 | > 20 µM
7 | COc1cccc(Cn2c(=O)c(-c3cn(C)c4ccccc34)nc3cnc(OC)nc32)c1 | > 20 µM
8 | Fc1ccc(Nc2nc(-c3cccnc3)nc3ccccc23)cc1 | > 20 µM
9 | O=C(Nc1ccccc1)N1CC2(CCN(C(=O)c3cnccn3)CC2)C1 | > 20 µM
10 | O=C(c1cccc(F)c1)N1CCC2(CC1)CCN(c1ccncc1)CC2 | > 20 µM
11 | COc1ccc(C(=O)N2CCC3(CC2)CCN(c2ncccn2)CC3)cc1 | > 20 µM
12 | COc1cccc(Cn2c(=O)c(-c3cccs3)nc3cnc(N4CCN(C)CC4)nc32)c1 | > 4 µM
13 | O=c1c(-c2cccs2)nc2cnc(N3CCNCC3)nc2n1C1CC1 | > 20 µM
14 | CCNc1ncc2nc(-c3ccc(Cl)cc3)c(=O)n(-c3ccccc3)c2n1 | 7.07 µM (active)
15 | N#Cc1ccc(CN2CC3(CCN(C(=O)c4ccco4)CC3)C2)cc1 | > 20 µM
16 | N#Cc1cccc(-c2ccc3ncnc(NCc4cccnc4)c3c2)c1 | > 20 µM
17 | O=c1cnc2cnc(N3CCNCC3)nc2n1Cc1ccc(F)cc1 | > 20 µM
18 | O=C(c1csnn1)N1CCC2(CC1)CN(c1cccc(-c3ccccc3)c1)C2 | > 20 µM
19 | CC(C)NC(=O)N1CC[C@@]2(CCCN(C(=O)Oc3ccccc3)C2)C1 | > 20 µM
20 | COc1cccc(-c2cncnc2NCc2ccc(OC)cc2OC)c1 | > 20 µM

Row | Structure (SMILES) | Potency
21 | O=C(c1cnccn1)N1CCC2(CCCN(Cc3ccncc3)C2)CC1 | > 20 µM
22 | Cc1ccccc1-c1cncnc1NCc1ccccc1 | > 20 µM
23 | CN(C)C(=O)c1ccc(-c2cncnc2NCc2ccccc2)cc1 | > 20 µM
24 | COc1cccc(-c2cncnc2NCCc2c[nH]c3ccc(OC)cc23)c1 | > 20 µM
25 | COCC(=O)N1CCC2(CCCN(c3ccc(-c4ccccc4)cc3)C2)CC1 | > 20 µM
26 | Cc1cnc(CNc2cc(-c3ccc4c(c3)OCO4)ncn2)cn1 | > 20 µM
27 | COc1ccc(NC(=O)N2CC3(CCN(C(C)=O)CC3)C2)cc1 | > 20 µM
28 | N#Cc1cccc(-c2nc3cnc(N4CCOCC4)nc3n(C[C@H]3CCCO3)c2=O)c1 | > 20 µM
29 | COCCNc1ncnc2ccc(-c3cccnc3)cc12 | > 20 µM
30 | O=C(Oc1ccccc1)N1CCC2(CCCN(c3ccccc3)C2)CC1 | > 20 µM
31 | Cc1ccccc1-c1nc(NCCN2CCOCC2)c2ccccc2n1 | > 20 µM
32 | Cc1ccccc1-c1cncnc1Nc1ccc(F)cc1 | > 20 µM
33 | COc1ccc(C(=O)N2CCC[C@@]3(CCN(C)C3)C2)cc1 | > 20 µM
34 | O=c1c(-c2cc(F)cc(F)c2)nc2cnc(N3CCNCC3)nc2n1C1CC1 | > 20 µM
35 | O=C(c1cnccn1)N1CCC2(CCCN(c3ccccn3)C2)CC1 | > 20 µM
36 | Cc1nc2cnc(N3CCOCC3)nc2n(Cc2ccc(F)cc2)c1=O | > 20 µM
37 | Cc1cnc(CNc2cc(-c3cccc(NS(C)(=O)=O)c3)ncn2)cn1 | > 20 µM
38 | CN(C)Cc1ccccc1-c1ccc2ncnc(NC3CCNCC3)c2c1 | > 20 µM
39 | CN(C)C(=O)c1ccc(-c2ccc3ncnc(NCc4ccccc4)c3c2)cc1 | > 20 µM
40 | COC(=O)N1CCC[C@@]2(CCN(c3ccncc3)C2)C1 | > 20 µM

Source: PubChem BioAssay (NCATS)
